From ChEMBL document CHEMBL3988442, “University of Dundee, Small-Polar-MMV Screening Library” (2021)

biological target: T1, Aspartate--tRNA(Asp/Asn) ligase (Mycobacterium tuberculosis (strain ATCC 25618 / H37Rv)) (UniProt P9WFW3); assay: Assay for Asp RNA synthetase-1 from Mycobacterium tuberculosis; format: functional; parameters: scale not given: in the data most compounds retested in dose-response had high values; details: 30 µM
T1 sequence (whole entry): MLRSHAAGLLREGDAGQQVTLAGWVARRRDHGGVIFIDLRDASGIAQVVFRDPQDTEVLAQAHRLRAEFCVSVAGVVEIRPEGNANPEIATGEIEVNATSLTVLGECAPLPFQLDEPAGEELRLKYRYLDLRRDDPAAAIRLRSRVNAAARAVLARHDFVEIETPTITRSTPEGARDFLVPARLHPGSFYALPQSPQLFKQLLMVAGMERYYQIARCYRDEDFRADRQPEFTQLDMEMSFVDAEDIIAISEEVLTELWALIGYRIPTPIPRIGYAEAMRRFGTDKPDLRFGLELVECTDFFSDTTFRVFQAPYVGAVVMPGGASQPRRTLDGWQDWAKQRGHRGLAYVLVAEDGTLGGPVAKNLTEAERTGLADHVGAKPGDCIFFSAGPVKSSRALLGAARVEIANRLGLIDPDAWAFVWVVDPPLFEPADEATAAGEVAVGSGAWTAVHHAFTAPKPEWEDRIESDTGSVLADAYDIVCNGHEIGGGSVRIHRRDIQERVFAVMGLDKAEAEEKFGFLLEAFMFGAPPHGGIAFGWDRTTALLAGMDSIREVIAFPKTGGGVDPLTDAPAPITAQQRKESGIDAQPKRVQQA

Point of comparison: CC(C)c1cc(C(=O)N(C)Cc2cccc3ncccc23)n(C)n1, Percent Effect -4.72%. Against it:
- CC(=O)N1CCOC2(CCN(C(=O)c3cnoc3C)CC2)C1 — higher, -1.11%
- Cc1ccccc1-n1ncc(C(=O)N2CCCC2c2cnn(C)c2)c1C (stereo not given) — higher, 0.583%
- COCC1CCN(C(=O)c2cccc(S(=O)(=O)NC3CCCC3)c2)C1 (stereo not given) — higher, -0.437%
- CCN(Cc1ccc2c(c1)OCO2)C(=O)CCc1c(C)nc(C)[nH]c1=O — higher, -2.63%
- CN(CCN1CCOCC1)C(=O)CCc1cccc(Cl)c1 — higher, -4.7%
- CN(C)C(=O)N1CCN(Cc2nnc(C(C)(C)C)o2)CC1 — higher, -2.73%
- O=C(Cc1ccsc1)N1CCCC(c2n[nH]c3nccnc23)C1 (stereo not given) — lower, -5.85%
- COCCCNC(=O)CN(C)C(=O)c1cc(C)ccc1N(C)C(C)C — higher, 1.84%
- CN1CC(=O)N(c2cccnc2)CC12CCN(C(=O)c1cccnc1)C2 (stereo not given) — higher, 4.16%
- CCN1CCOC(CNCc2ccccc2OCc2ccccn2)C1 (stereo not given) — higher, 3.85%
- CCn1c(C)nnc1CN(C)C1CCN(CCn2cccn2)C1 (stereo not given) — higher, 1.41%
- CC(NCC1=Cc2cc(Cl)ccc2OC1)c1nnc2n1CCCC2 (stereo not given) — higher, 1.06%
- CN(Cc1ccco1)[C@@H]1CN(Cc2ccc(F)cc2)C[C@@H]2CCCO[C@@H]21 — higher, 6.12%
- N#Cc1ccc(S(=O)(=O)NC(=O)C2CC2)c(C(F)(F)F)c1 — higher, 4.77%
- Cn1ccnc1CNC(=O)N(CCCO)C1CCCc2ccccc21 (stereo not given) — higher, 0.809%
- CCn1cc2c(n1)CN(Cc1nccs1)CC2COCC1CC1 (stereo not given) — higher, 5.78%
- COCC(=O)N1CCC(c2cc(C(F)(F)F)n3ccnc3n2)CC1 — higher, -2.99%
- Cc1ccc(CN2C[C@@H]3COC[C@@H](NS(C)(=O)=O)[C@@H]3C2)o1 — higher, 1.98%
- O=c1[nH]c2nc(N3CCSCC3)ncc2c(=O)n1-c1cccc(F)c1 — higher, 13.7%
- Cc1ccc(CN2CCc3ncc(CNS(C)(=O)=O)n3CC2)o1 — higher, 1%
- Cc1nc(C)n(CC2CCCN2Cc2cn3ccsc3n2)n1 (stereo not given) — higher, 1.75%
- CC(C)(C)c1cn2nc(N3CCOC(Cn4cncn4)C3)sc2n1 (stereo not given) — higher, -2.01%
- O=C(COc1ccccc1)N1CCC[C@]2(C[C@H](OCC3CC3)CO2)C1 — higher, 1.3%
- O=C([C@@H]1CC[C@@H]2[C@@H](CCN2Cc2ccoc2)O1)N1CCCC1 — higher, 0.466%
- Cc1nc(CO[C@@H]2CN(Cc3cnn(C)c3)[C@@H]3COC[C@@H]32)cs1 — lower, -6.31%
- CC1=NN(c2ccc(C(=O)N3CCCC(n4ccnc4)C3)cc2)CC1 (stereo not given) — higher, 1.08%
- CNC(=O)c1cc2c(nc1NCC1CC1)CCN(c1ccncn1)CC2 — higher, -4.09%
- Cc1cnc(N2CCCC3(CCN(Cc4csc(C)n4)C3=O)C2)nc1 (stereo not given) — higher, 6.32%
- O=C(c1ccncn1)N1CCO[C@H]2[C@@H](OCc3cccnc3)CC[C@@H]21 — higher, 5.42%
- O=C(NCCCN1CCc2ccccc2C1)c1cccnc1O — higher, -2.28%
- CCN1C[C@H]2CCN(C(=O)NC3CCCC3)CC[C@H]2S1(=O)=O — higher, -0.232%
- COc1cccc(OCC2CCCN(C3CCN(C(C)=O)CC3)C2)c1 (stereo not given) — higher, 4.72%
- Cc1cnn(CC2CN(c3ncnc4ccsc34)CCO2)c1 (stereo not given) — higher, -1.51%
- O=C(NCc1ccccn1)NC1CCOc2ccccc21 (stereo not given) — lower, -6.21%
- CN(C(=O)c1cccc(C(=O)NS(C)(=O)=O)c1)c1ccccc1 — higher, 9.93%
- Cc1cc(N2CCC(CC(N)=O)CC2)nc(-c2ccncc2)n1 — higher, 6.11%
- CCc1nc(CN2CCCC(NCc3nc4cccnc4[nH]3)C2)no1 (stereo not given) — higher, -3%
- CN(C)S(=O)(=O)N1CC[C@]2(C[C@H](Oc3cccnc3)CO2)C1 — higher, 9.53%
- c1ccc2cc(OCCN3CCOC(Cn4cncn4)C3)ccc2c1 (stereo not given) — higher, -2.92%
